According to article PMC5540273 (PLoS ONE, 2017):

What was measured:
Conditions in all cases: concentration: 1 μM,replicates: in singlicate; n = 1
[1] = system: RPS6KA4(Kin.Dom.1-N-terminal)
[2] = system: RPS6KA4(Kin.Dom.2-C-terminal)
[3] = system: RPS6KA5(Kin.Dom.1-N-terminal)
[4] = system: RPS6KA5(Kin.Dom.2-C-terminal)
[5] = system: T1, RSK1(Kin.Dom.1-N-terminal)
T1 construct: gene RPS6KA1

[6] = system: T2, RSK1(Kin.Dom.2-C-terminal)
T2 construct: gene RPS6KA1

[7] = system: T3, RSK2(Kin.Dom.1-N-terminal)
T3 construct: gene RPS6KA3

[8] = system: T4, RSK2(Kin.Dom.2-C-terminal)
T4 construct: gene RPS6KA3

[9] = system: T5, RSK3(Kin.Dom.1-N-terminal)
T5 construct: gene RPS6KA2

[10] = system: T6, RSK3(Kin.Dom.2-C-terminal)
T6 construct: gene RPS6KA2
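Further: KINOMEscan kinase panel screen.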

Structure (SMILES): Cc1cc(C(=O)Nc2ccc(Oc3ccc4nc(NC(=O)C5CC5)cn4n3)cc2)nn1-c1ccccc1
- %Inh [1]: 20%
- %Inh [2]: 0%
- %Inh [3]: 0%
- %Inh [4]: 6%
- %Inh [5]: 0%
- %Inh [6]: 0%
- %Inh [7]: 0%
- %Inh [8]: 49%
- %Inh [9]: 0%
- %Inh [10]: 6%

Structure (SMILES): Cc1n[nH]c2ccc(-c3cc(OC[C@@H](N)Cc4ccccc4)cnc3-c3ccoc3)cc12.O=C(O)C(F)(F)F.O=C(O)C(F)(F)F [GSK507358]
- %Inh [1]: 0%
- %Inh [2]: 0%
- %Inh [3]: 42%
- %Inh [4]: 1%
- %Inh [5]: 4%
- %Inh [6]: 0%
- %Inh [7]: 17%
- %Inh [8]: 0%
- %Inh [9]: 12%
- %Inh [10]: 16%

Structure (SMILES): COc1ccc(C[C@@H](CN)NC(=O)c2cc(Br)c(-c3ccnc4[nH]ccc34)s2)cc1.Cl.Cl [GSK1389063]
- %Inh [1]: 68%
- %Inh [2]: 59%
- %Inh [3]: 87%
- %Inh [4]: 21%
- %Inh [5]: 42%
- %Inh [6]: 0%
- %Inh [7]: 90.8%
- %Inh [8]: 0%
- %Inh [9]: 63%
- %Inh [10]: 15%

Structure (SMILES): Cl.Cl.Nc1nc(-c2ccc3c(N)n[nH]c3c2)cc(N2CCCC(NC(=O)c3ccccc3)C2)n1 (centres unmarked) [GSK2286775]
- %Inh [1]: 0%
- %Inh [2]: 0%
- %Inh [3]: 0%
- %Inh [4]: 4%
- %Inh [5]: 20%
- %Inh [6]: 10%
- %Inh [7]: 6%
- %Inh [8]: 0%
- %Inh [9]: 32%
- %Inh [10]: 16%

Structure (SMILES): Nc1nc(Nc2ccccc2)cc(-c2ccc3c(N)n[nH]c3c2)n1 [GSK2225749]
- %Inh [1]: 0%
- %Inh [2]: 51%
- %Inh [3]: 15%
- %Inh [4]: 17%
- %Inh [5]: 0%
- %Inh [6]: 0%
- %Inh [7]: 20%
- %Inh [8]: 22%
- %Inh [9]: 7%
- %Inh [10]: 4%

Structure (SMILES): CNC(=O)c1ccccc1Sc1ccc2c(/C=C/c3ccccn3)n[nH]c2c1
- %Inh [1]: 0%
- %Inh [2]: 0%
- %Inh [3]: 0%
- %Inh [4]: 0%
- %Inh [5]: 0%
- %Inh [6]: 0%
- %Inh [7]: 0%
- %Inh [8]: 0%
- %Inh [9]: 11%
- %Inh [10]: 6%

Structure (SMILES): C[C@@H](Oc1cc(-c2cnn(C3CCNCC3)c2)cnc1N)c1c(Cl)ccc(F)c1Cl
- %Inh [1]: 0%
- %Inh [2]: 3%
- %Inh [3]: 0%
- %Inh [4]: 0%
- %Inh [5]: 14%
- %Inh [6]: 17%
- %Inh [7]: 13%
- %Inh [8]: 0%
- %Inh [9]: 14%
- %Inh [10]: 20%

Structure (SMILES): Cl.Oc1cc(-c2nc(-c3ccccc3)[nH]c2-c2ccncc2)ccc1Cl [SB-386023]
- %Inh [1]: 0%
- %Inh [2]: 13%
- %Inh [3]: 1%
- %Inh [4]: 0%
- %Inh [5]: 4%
- %Inh [6]: 23%
- %Inh [7]: 0%
- %Inh [8]: 0%
- %Inh [9]: 0%
- %Inh [10]: 0%

Structure (SMILES): C[C@@H]1CCN(C(=O)CC#N)C[C@@H]1N(C)c1ncnc2[nH]ccc12
- %Inh [2]: 0%
- %Inh [3]: 0%
- %Inh [4]: 0%
- %Inh [5]: 20%
- %Inh [6]: 0%
- %Inh [7]: 0%
- %Inh [8]: 0%
- %Inh [9]: 0%
- %Inh [10]: 100%

Structure (SMILES): CC(C)Nc1cc(-c2ccc3c(N)n[nH]c3c2)nc(N)n1 [GSK2221681]
- %Inh [1]: 0%
- %Inh [2]: 88%
- %Inh [3]: 0%
- %Inh [4]: 68%
- %Inh [5]: 28%
- %Inh [6]: 0%
- %Inh [7]: 8%
- %Inh [8]: 19%
- %Inh [9]: 18%
- %Inh [10]: 12%

Structure (SMILES): CCn1c(-c2nonc2N)nc2c(C#CC(C)(C)O)nc(OCCN)cc21.Cl.Cl [GSK902056]
- %Inh [1]: 0%
- %Inh [2]: 79%
- %Inh [3]: 23%
- %Inh [4]: 38%
- %Inh [5]: 0%
- %Inh [6]: 0%
- %Inh [7]: 10%
- %Inh [8]: 22%
- %Inh [9]: 19%
- %Inh [10]: 0%

Structure (SMILES): Cl.Cl.NC[C@H](Cc1ccc(C(F)(F)F)cc1)NC(=O)c1cc(Br)c(-c2ccnc3[nH]ccc23)s1 [GSK1487252]
- %Inh [1]: 41%
- %Inh [2]: 0%
- %Inh [3]: 72%
- %Inh [4]: 21%
- %Inh [5]: 20%
- %Inh [6]: 7%
- %Inh [7]: 56%
- %Inh [8]: 1%
- %Inh [9]: 37%
- %Inh [10]: 0%

Structure (SMILES): NC(=O)c1cc(-c2ccccc2)cc2c(C3CCNCC3)c[nH]c12 [GSK301362]
- %Inh [1]: 16%
- %Inh [2]: 0%
- %Inh [3]: 12%
- %Inh [4]: 4%
- %Inh [5]: 8%
- %Inh [6]: 0%
- %Inh [7]: 0%
- %Inh [8]: 54%
- %Inh [9]: 27%
- %Inh [10]: 0%

Structure (SMILES): Cc1occc1-c1nc(N)c(OC[C@@H](N)Cc2c[nH]c3ccccc23)cc1-c1cc2c(C)n[nH]c2cn1 [GSK1660450]
- %Inh [1]: 7%
- %Inh [2]: 0%
- %Inh [3]: 72%
- %Inh [4]: 0%
- %Inh [5]: 26%
- %Inh [6]: 18%
- %Inh [7]: 98.1%
- %Inh [8]: 24%
- %Inh [9]: 87%
- %Inh [10]: 0%

Structure (SMILES): CC(C)N1C(=O)Cc2cc(Nc3ncc(C(F)(F)F)c(NCc4cccc(S(C)(=O)=O)c4)n3)ccc21
- %Inh [1]: 0%
- %Inh [2]: 24%
- %Inh [3]: 0%
- %Inh [4]: 22%
- %Inh [5]: 21%
- %Inh [6]: 19%
- %Inh [7]: 56%
- %Inh [8]: 2%
- %Inh [9]: 39%
- %Inh [10]: 26%

Structure (SMILES): Cc1cc2cn[nH]c2cc1-c1cccc2c(N)c(C(N)=O)nnc12
- %Inh [1]: 92.6%
- %Inh [2]: 12%
- %Inh [3]: 51%
- %Inh [4]: 2%
- %Inh [5]: 48%
- %Inh [6]: 15%
- %Inh [7]: 58%
- %Inh [8]: 0%
- %Inh [9]: 26%
- %Inh [10]: 2%

Structure (SMILES): C[C@H]1Oc2cc(cnc2N)-c2c(nn(C)c2C#N)CN(C)C(=O)c2ccc(F)cc21
- %Inh [1]: 3%
- %Inh [2]: 0%
- %Inh [3]: 16%
- %Inh [4]: 1%
- %Inh [5]: 0%
- %Inh [6]: 0%
- %Inh [7]: 0%
- %Inh [8]: 0%
- %Inh [9]: 5%
- %Inh [10]: 14%

Structure (SMILES): CN(C)CC(O)COc1ccc(Nc2nccc(-c3cnn4nc(N5CCOCC5)ccc34)n2)cc1 (centres unmarked) [GW767488]
- %Inh [1]: 0%
- %Inh [2]: 53%
- %Inh [3]: 0%
- %Inh [4]: 0%
- %Inh [5]: 23%
- %Inh [6]: 49%
- %Inh [7]: 62%
- %Inh [8]: 1%
- %Inh [9]: 20%
- %Inh [10]: 37%

Structure (SMILES): CCN(CC)CCCCNc1ncc2cc(-c3c(Cl)cccc3Cl)c(NC(=O)NC(C)(C)C)nc2n1
- %Inh [1]: 0%
- %Inh [2]: 16%
- %Inh [3]: 8%
- %Inh [4]: 0%
- %Inh [5]: 0%
- %Inh [6]: 13%
- %Inh [7]: 0%
- %Inh [8]: 0%
- %Inh [9]: 0%
- %Inh [10]: 14%

Structure (SMILES): O=C(NCCCN1CCOC1=O)c1cnc(NCc2cc(Cl)ccc2Cl)nc1NC1CCCC1
- %Inh [1]: 10%
- %Inh [2]: 0%
- %Inh [3]: 15%
- %Inh [4]: 8%
- %Inh [5]: 8%
- %Inh [6]: 6%
- %Inh [7]: 2%
- %Inh [8]: 16%
- %Inh [9]: 67%
- %Inh [10]: 13%

Structure (SMILES): Cc1ccc(-n2nc(C(C)(C)C)cc2NC(=O)Nc2ccc(OCCN3CCOCC3)c3ccccc23)cc1 [GW839464]
- %Inh [1]: 23%
- %Inh [2]: 0%
- %Inh [3]: 2%
- %Inh [4]: 18%
- %Inh [5]: 100%
- %Inh [6]: 0%
- %Inh [7]: 0%
- %Inh [8]: 0%
- %Inh [9]: 54%
- %Inh [10]: 4%

Structure (SMILES): C=CC(=O)Nc1cc2c(Nc3ccc(F)c(Cl)c3)ncnc2cc1OCCCN1CCOCC1 [GW781483]
- %Inh [1]: 7%
- %Inh [2]: 3%
- %Inh [3]: 0%
- %Inh [4]: 0%
- %Inh [5]: 0%
- %Inh [6]: 0%
- %Inh [7]: 33%
- %Inh [8]: 24%
- %Inh [9]: 17%
- %Inh [10]: 11%

Structure (SMILES): CCN(CC)CCOc1ccc(Nc2ncc3cc(-c4c(Cl)cccc4Cl)c(=O)n(C)c3n2)cc1 [SB-601273]
- %Inh [1]: 0%
- %Inh [2]: 0%
- %Inh [3]: 0%
- %Inh [4]: 36%
- %Inh [5]: 19%
- %Inh [6]: 51%
- %Inh [7]: 45%
- %Inh [8]: 47%
- %Inh [9]: 29%
- %Inh [10]: 0%

Structure (SMILES): Cl.Cl.NC[C@H](CC1CCCCC1)NC(=O)c1cc(Br)c(-c2ccnc3[nH]ccc23)s1 [GSK1581427]
- %Inh [1]: 56%
- %Inh [2]: 5%
- %Inh [3]: 50%
- %Inh [4]: 13%
- %Inh [5]: 26%
- %Inh [6]: 64%
- %Inh [7]: 49%
- %Inh [8]: 5%
- %Inh [9]: 38%
- %Inh [10]: 0%

Structure (SMILES): O=C(NCCNc1ccnc(NCc2ccc(F)cc2)n1)c1cc2ccccc2s1 [GSK1379944]
- %Inh [1]: 28%
- %Inh [2]: 0%
- %Inh [3]: 24%
- %Inh [4]: 0%
- %Inh [5]: 11%
- %Inh [6]: 0%
- %Inh [7]: 0%
- %Inh [8]: 18%
- %Inh [9]: 20%
- %Inh [10]: 0%

Structure (SMILES): CN(C)CCOc1ccc(-c2cc(-c3c[nH]nc3-c3ccccn3)ccn2)cc1 [GW835314]
- %Inh [1]: 0%
- %Inh [2]: 17%
- %Inh [3]: 8%
- %Inh [4]: 1%
- %Inh [5]: 0%
- %Inh [6]: 40%
- %Inh [7]: 21%
- %Inh [8]: 16%
- %Inh [9]: 84%
- %Inh [10]: 10%

Structure (SMILES): Cc1ccc2c(-c3ccncc3)c(-c3ccc(F)cc3)nn2c1.Cl [GW461484]
- %Inh [1]: 18%
- %Inh [2]: 0%
- %Inh [3]: 0%
- %Inh [4]: 15%
- %Inh [5]: 0%
- %Inh [6]: 52%
- %Inh [7]: 0%
- %Inh [8]: 1%
- %Inh [9]: 1%
- %Inh [10]: 0%
